In PubChem BioAssay AID1920062 (Sanford-Burnham Center for Chemical Genomics, 2024):
Screen size: about 370,000 compounds; about 400 (0.11%) were called active. What follows is part of a selection rich in actives, with near analogues and random picks from the rest. Unmarked numbers belong to inactive results.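 The calls were made as follows: active = activation at 10 µM reaching about 35% in either raw or pattern-adjusted values (limit read from the data); inactive = the rest.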

molecular target: Atrial natriuretic peptide receptor 2 (Homo sapiens) (UniProt P20594); test: human GC-B receptor activators, primary screen, HEK293 GC-B cells, cGMP TR-FRET, EC30 CNP (AID 1920062); conditions: at 10 µM, active compounds read high, 0% at EC30 CNP, 100% saturating CNP
Sequence (P20594 whole entry, looked up): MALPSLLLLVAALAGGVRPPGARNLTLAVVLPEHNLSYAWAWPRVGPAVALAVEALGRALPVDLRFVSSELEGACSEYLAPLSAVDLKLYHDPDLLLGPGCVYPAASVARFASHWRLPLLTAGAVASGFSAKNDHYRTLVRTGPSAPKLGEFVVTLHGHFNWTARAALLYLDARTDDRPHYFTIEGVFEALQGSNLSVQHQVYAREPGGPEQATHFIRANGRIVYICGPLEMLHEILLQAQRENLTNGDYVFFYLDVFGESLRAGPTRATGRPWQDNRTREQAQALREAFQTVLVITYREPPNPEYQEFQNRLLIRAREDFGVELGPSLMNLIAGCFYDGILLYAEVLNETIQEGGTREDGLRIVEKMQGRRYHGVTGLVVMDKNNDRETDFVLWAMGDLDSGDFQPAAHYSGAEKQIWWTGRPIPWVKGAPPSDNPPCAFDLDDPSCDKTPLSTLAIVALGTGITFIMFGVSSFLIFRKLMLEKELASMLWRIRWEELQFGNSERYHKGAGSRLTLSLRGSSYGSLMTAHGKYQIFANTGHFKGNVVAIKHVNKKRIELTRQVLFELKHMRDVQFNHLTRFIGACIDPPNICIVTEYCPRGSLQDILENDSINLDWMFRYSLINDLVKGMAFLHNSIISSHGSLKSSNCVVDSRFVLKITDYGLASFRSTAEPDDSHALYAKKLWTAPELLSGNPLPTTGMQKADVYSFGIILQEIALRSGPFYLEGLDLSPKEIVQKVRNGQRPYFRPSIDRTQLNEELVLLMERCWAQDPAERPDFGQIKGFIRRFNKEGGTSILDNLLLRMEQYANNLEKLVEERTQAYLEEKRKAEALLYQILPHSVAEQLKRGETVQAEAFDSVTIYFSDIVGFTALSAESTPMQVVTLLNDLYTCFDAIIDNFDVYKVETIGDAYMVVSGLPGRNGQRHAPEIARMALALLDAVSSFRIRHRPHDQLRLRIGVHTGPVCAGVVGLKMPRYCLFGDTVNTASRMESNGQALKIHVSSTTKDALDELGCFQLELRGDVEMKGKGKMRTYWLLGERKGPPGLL

SMILES | activation
Cc1ccc(C(=O)N2CCCC(c3ccccc3)=N2)cc1 | 2.95%
COc1ccccc1NC(=O)CSc1nnc(Cn2nnc(-c3ccccc3)n2)n1-c1ccccc1 | -7.79%
CCn1c(CNC(=O)c2ccccc2)nnc1SCC(=O)N1CCN(c2ccccc2)CC1 | 1.17%
Cc1cc(C)n(-c2nc(O)cc(=O)[nH]2)n1 | 6.13%
C=C1C2C[C@H](O)C(C)(C)[C@@]2(O)[C@H](O)C[C@]23C[C@@](C)(O)[C@H](CC[C@H]12)[C@H]3O (some centres not stated) | 5.08%
Cc1cc(C)c(C#N)c(SCc2ccc3c(c2)OCO3)n1 | 6.77%
CC(NCc1nc2ccccc2n1C)C12CC3CC(CC(C3)C1)C2 (configuration not stated) | -3.22%
CC(Oc1ccc(F)cc1F)C(=O)/C=C/N(C)C (configuration not stated) | 1.84%
COC(=O)c1ccc2nc(-c3ccc(Cl)cc3)c(Cc3cccc(F)c3)n2c1 | 41.9% (active)
CCc1nn(CCCC(=O)NC(C)c2ccccc2)c(=O)c2cc3occc3n12 (configuration not stated) | -9.68%
COc1ccc(-n2c(SCC(=O)Nc3ccc4c(c3)OCCO4)nnc2-c2ccc(Cl)cc2)cc1 | -4.33%
COC(=O)CCNC(=O)c1ccc2[nH]c(C)c(C)c2c1 | 2.4%
CCOc1ccc(-n2cnc3c(=O)[nH]c(N)nc32)cc1 | 20.7%
CC(=O)Nc1ccc(/C(C)=N/NC(=O)CN(c2ccccc2Br)S(C)(=O)=O)cc1 | 1.02%
CCOc1c(Br)cc(/C=C2\C(=O)N(CCC#N)N=C2C)cc1OC | 51.6% (active)
CCCC(c1nnnn1C(C)(C)C)N1CCN(Cc2ccccc2)CC1 (configuration not stated) | -1.17%
N#Cc1ccc(C(=O)Nc2nc(-c3cccs3)c(C(=O)C(F)(F)F)s2)cc1 | -0.02%
COc1cc(/C=C2/C(=O)ON=C2C)ccc1OCc1ccccc1F | 37.2% (active)
O/N=C(\c1ccc2c(c1)OCCO2)C1CCCCC1 | 0.81%
O=C(OCCN1C(=O)c2ccccc2C1=O)[C@@H]1CC(O)CN1S(=O)(=O)c1ccccc1[N+](=O)[O-] (some centres not stated) | -3.1%
O=c1c2ccccc2c(-c2ccc(Br)cc2)nn1Cc1ccccc1 | 0.94%
CC(C)[C@H](NC(=O)c1ccc(F)cc1)C(=O)OCC(=O)NC(=O)c1cccn1C | -6.93%
O=C(CCSc1ccccc1)N1CCN(c2ccccc2F)CC1 | -0.35%
COC(=O)[C@@]12CCCCC3=C1N(CCC3)C(=O)[C@H]2CC(=O)NCc1cccc2ccccc12 | -3.99%

SMILES | activation
CCOC(=O)C1(Cc2ccccc2C)CCCN(C(=O)CN2C(=O)CSC2=O)C1 (configuration not stated) | 1.31%
COC(=O)c1ccc2nc(C3CCCCC3)c(Cc3cccc(F)c3)n2c1 | 3.29%
O=C(Nc1ccc(Br)cc1)c1cccc(NC(=O)C2C3CC4OC(=O)C2C4C3)c1 (configuration not stated) | -4.37%
CC(=O)Nc1ccc(S(=O)(=O)NC2(C(F)(F)F)C(=O)Nc3c2c(=O)[nH]c(=O)n3Cc2ccccc2)cc1 (configuration not stated) | -0.18%
Cc1ccc(/C=C(\C#N)C(=O)Nc2cccc3ncccc23)o1 | -4.94%
O=C(CCCN1C(=O)C2C3C=CC(C3)C2C1=O)N1CCN(c2ccccc2)CC1 (configuration not stated) | 6.38%
COc1ccccc1CCCNC(=O)C1CCC(=O)N(CCN2CCOCC2)C1 (configuration not stated) | 0.93%
CCC/C(C)=N\Nc1nc2c(c(=O)n(C)c(=O)n2C)n1C | -1.79%
Cn1c(=O)c2c(nc(N/N=C/c3cccs3)n2Cc2ccc(Br)cc2)n(C)c1=O | 23.1%
CC1CN/C(=C\C(=O)c2ccc(Br)cc2)C(=O)N1 (configuration not stated) | -4.27%
CCCCN(C)CCNC(=O)C1CCCN(S(=O)(=O)c2cccc3nsnc23)C1 (configuration not stated) | 4.51%
Cc1nc(C(F)(F)F)ccc1C(=O)N1CCC1(C)C(=O)NS(=O)(=O)c1ccc(F)cc1F (configuration not stated) | 1.28%
O=C(/C=C/[C@H]1O[C@@H](n2cnc3c(NC(=O)c4ccccc4)ncnc32)[C@H](O)[C@@H]1O)NCc1ccccc1 | -3.16%
CCN(CC(=O)NCCCN1CCOCC1)S(=O)(=O)c1cc(Cl)ccc1Cl | -0.24%
Fc1cccc(Cc2c(-c3cccc(Cl)c3)nc3ccc(Br)cn23)c1 | -1.56%
CCN(CC)C(=O)C(=O)c1cn(CC(=O)NCc2ccc3c(c2)OCO3)c2ccccc12 | -1.28%
CCOC(=O)N1CCN(C(=O)CN(C2CCCCC2)S(C)(=O)=O)CC1 | 6.88%
Cc1cccc(N(C(=O)Cc2cccs2)C(C(=O)NCc2ccco2)c2ccncc2)c1 (configuration not stated) | -16%
C=CCn1c(=O)c(C(=O)NCc2ccc3c(c2)OCO3)c(O)c2ccccc21 | 5.25%
COc1cccc(CNCCc2c[nH]c3ccccc23)c1OCc1ccccc1F | -11.1%
COc1cc(/C=C2/C(=O)ON=C2C)ccc1OCc1cccc(F)c1 | 38.1% (active)
COc1cccc(CC(=O)N2CCN(C(=O)C(=O)c3cccc(C(F)(F)F)c3)CC2)c1 | 0.51%
Cc1ccsc1C(=O)NCCc1ccco1 | 1.1%
O=C(CSc1n[nH]c(=O)n1-c1ccccc1)Nc1ccccc1C(F)(F)F | -2.36%

SMILES | activation
C[C@@H]1CN([C@@H](C)CO)C(=O)CCCn2nncc2CO[C@H]1CN(C)Cc1ccc(C(F)(F)F)cc1 | -5.26%
COc1ccc(C(CNC(=O)c2ccc(S(=O)(=O)Nc3ccccc3F)cc2)N(C)C)cc1 (configuration not stated) | -0.81%
Cc1ccc(NC(=S)N2CCCC(c3ccccc3)=N2)cc1 | -5.08%
COC(=O)[C@@H]1C[C@@]2(O)[C@H](O)[C@H](O)[C@H](O)C[C@H]2N1Cc1ccc(C)s1 | 6.96%
O=C(Nc1nccs1)C1CCN(S(=O)(=O)c2ccc(Cl)c(C(F)(F)F)c2)CC1 | -2.77%
CCOC(=O)C1CCN(C(=O)Cc2c(C(=O)O)[nH]c3ccccc23)CC1 | -0.71%
Nc1nc(SC23CC4CC(CC(C4)C2)C3)ns1 | -0.97%
CC1(C)O[C@@H]2[C@H](O1)[C@@H](COS(=O)(=O)O)O[C@H]2n1ccc(=O)[nH]c1=O | 1.28%
O=S1(=O)c2c(cccc2N2CCCCC2)O[C@H](COCc2ccccc2)CN1C1CC1 | 2.03%
CS(=O)(=O)Nc1ccccc1N=C(c1ccccc1)c1ccccc1 | 4.92%
COc1ccc(C(=O)OC(C)C(=O)NC2CCCC2)cc1S(=O)(=O)N1CCOCC1 (configuration not stated) | -5.5%
CC(=O)Nc1ccc(NC(=O)CSc2nnnn2-c2ccccc2F)cc1 | -2.78%
N#Cc1ccccc1S(=O)(=O)N1CCN(Cc2c(O)ccc3ccccc23)CC1 | 2.67%
COC(=O)c1ccc2nc(-c3ccc(C)cc3)c(Cc3ccc(OC)cc3C)n2c1 | 17.2%
CCCCn1c(N)c(N2CCOCC2)c(=O)n(CC(=O)NCCc2ccccc2)c1=O | 0.41%
Cc1ccccc1C(=O)OC1OC(=O)C(Cl)=C1Nc1ccccc1 (configuration not stated) | 2.61%
CCN(C(=O)COC(=O)c1c(NC(C)=O)sc(C)c1C)C1CCS(=O)(=O)C1 (configuration not stated) | -6.94%
COc1ccc(CNC(=O)COC(=O)CCS(=O)(=O)c2ccc(C)cc2)cc1OC | -7.76%
O=S(=O)(Cc1nnnn1-c1ccccc1)c1ccccc1 | 3.43%
CC(CCc1ccc(O)cc1)NCc1ccc(Cl)cc1Cl (configuration not stated) | -2.85%
CC(C)(C)c1ccc(CSc2nnc(-c3cccs3)o2)cc1 | 3.23%
Nn1c(SCC(=O)Nc2ccc(S(N)(=O)=O)cc2)nnc1-c1n[nH]c2c1CCC2 | -3.98%
CCCCc1ccc(S(N)(=O)=O)cc1 | 1.33%
COCCn1c(CN2CCC(Cc3ccccc3)CC2)nc2c1c(=O)n(C)c(=O)n2C | -2.04%
